Shiga inhibitor = blocks Shiga toxin action in Vero cells; Vero cells, Shiga toxin protein synthesis inhibition reporter; inhibition, % at 38.7 µM; hit rate 9.2% among 290,000; AID 2315; in the data active = inhibition mostly above about 28%, no sharp cut-off; inactive = mostly below about 43%; note: 0% is about no effect
Pf growth 48h = inhibits P. falciparum growth in the first generation, 48 h | AID 504832 | P. falciparum luciferase growth in erythrocytes, 48 h | Potency, µM (top dose mostly 28.7 µM), for the others: top-dose activity change, negative = inhibition, most hits filed as inhibitors | hit rate 5.9% among 310,000; active = well fitted inhibition curve with a large enough effect; inconclusive = small, poorly fitted or top-dose-only effect, or another doubt; inactive = no such curve, though single readings can be large or run the other way; note: potency is the fitted concentration of half-maximal effect; % is set by controls: 0 for no effect and ±100 for the full control effect
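Growth was read as firefly luciferase luminescence after a 48 h, 37 C, 5% CO2 exposure of compounds to reporter-bearing P. falciparum cultures (0.1% parasitemia, 2% hematocrit final) in Albumax-supplemented RPMI 1640.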
SARS PLP yeast = inhibitors of SARS-CoV papain-like protease in yeast | hit rate 0.19% among 330,000 | S. cerevisiae expressing SARS-CoV PLpro, growth rescue | Potency, µM (series often up to 32.9 µM), inactives show top-dose activity, positive = growth rescue, usual class: activators; note: potency is the fitted concentration of half-maximal effect; 0% is about no effect; nearly all actives have a fitted effect of over 55% in size
Pf growth 96h = P. falciparum growth inhibition at 96 hours; P. falciparum luciferase reporter growth, 96 h; Potency, µM (top dose mostly 28.7 µM), for the others: at the top dose activity change, negative = inhibition, actives largely listed as inhibitors; hit rate 6.9% among 320,000; active = well fitted inhibition curve with a large enough effect; inconclusive = small, poorly fitted or top-dose-only effect, or another doubt; inactive = no such curve, though single readings can be large or run the other way; note: potency is the fitted concentration of half-maximal effect; % is set by controls: 0 for no effect and ±100 for the full control effect
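Compounds incubated with erythrocytes infected by luciferase-expressing P. falciparum (2% hematocrit, 0.05% parasitemia final) for 96 hours, 37 C in 5% CO2. Growth inhibition scored as decreased luciferase luminescence.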
CHX counter = counter-screen hit for Shiga toxin inhibitors, cycloheximide; cell reporter, cycloheximide protein synthesis inhibition counterscreen; hit rate 12% among 300,000; max response, %; in the data active = max response mostly above about 13%, no sharp cut-off; inactive = mostly below about 14%; note: read at 38.3 µM for the half of the compounds with a filed dose; 0% is about no effect
NS1 inh = inhibitors of influenza NS1 protein function. Potency, µM (series often up to 46.1 µM), without a hit: top-dose activity, positive = more growth. hit rate 0.4% among 270,000; note: potency is the fitted concentration of half-maximal effect; actives are rising curves; nearly all actives have a fitted effect of over 50% in size
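OD600 was taken as the measure of yeast growth restored by compound in an NS1-expressing S. cerevisiae strain. Cells had been washed out of glucose medium and diluted 1:100 into galactose -URA medium, pH 6.0.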
* marks the source's active call; other numbers are inactive results; i = inactive; ? = inconclusive; / = not tested or not shown; [ ] = remark or other dose. Sampled rows, rich in hits. Any-hit rate of the full collection: about 21%. Unless noted, calls come from the whole dose curve.

SMILES	Shiga inhibitor	Pf growth 48h	SARS PLP yeast	Pf growth 96h	CHX counter	NS1 inh
COc1ccc(N=Cc2cc3c(cc2O)OC(N)=C(C#N)C3c2ccccc2)cc1 (stereo not given)	-10	17%	?	123%	11*	21%
C[C@]12c3[nH]c4ccccc4c3CCN1C(=O)C(CC(=O)NCCN1CCOCC1)C[C@@H]2C(=O)N1CCOCC1 (stereo not given in full)	/	/	-1%	/	/	/
COc1ccc(OCC(=O)NC(=O)c2ccccc2OC)c([N+](=O)[O-])c1	/	2%	-2%	6%	/	/
Cc1ccc(NC2=NCC(=O)N2Cc2cccs2)cc1C	24	-13%	0%	?	29*	8%
CCOc1ccc(C(=O)n2cnnc2N)cc1	2	2%	0%	23%	-2	-4%
N#CC1(c2ccc(NC(=O)c3ccccc3)cc2)CCCC1	135*	55%	-9%	i	47*	3%
COc1ccc(OC)c(NC(=O)Cc2ccc(NC3=NC4CS(=O)(=O)CC4S3)cc2)c1 (stereo not given)	12	0%	-4%	12µM*	-2	9%
O=C1C2C3C=CC(CC3)C2C(=O)N1/N=C/c1ccco1 (stereo not given)	26	25%	1%	11%	17*	/
O=S(=O)(c1ccccc1)c1ccc(N2CCCCCC2)cc1	/	?	-1%	?	21*	-15%
COc1nc(-c2ccccc2)ccc1-c1noc(-c2ccc(F)cc2)n1	11	26%	9%	?	-5	-2%
CN1C(=S)SC(/[N+]([O-])=C/c2ccc(Cl)cc2)C1(C)C (stereo not given)	-5	134%	-1%	-5%	5	-32%
CCC(C)Sc1ccc([C@H]2N[C@@](CC(C)C)(C(=O)OC)[C@H]3C(=O)N(CC)C(=O)[C@@H]23)cc1 (stereo not given in full)	/	9.3µM*	-8%	?	/	/
COC(=O)C1C(=O)C2=C(CC1C)NC(C)=C(C(=O)OC1CCCCC1)C2c1ccc(N(C)C)cc1 (stereo not given)	16	5.9µM*	-3%	37%	6	-12%
Cc1ccc(-c2noc(CN(C)C(=O)c3ccoc3C)n2)cc1	88*	20%	-8%	-3%	19*	-17%
O=C(Cc1ccc(Cl)c(Cl)c1)N1CCOCC1	35*	?	5%	?	8	5%
COC(=O)c1cc(OC)c(OC)cc1NC(=S)N1CCOCC1	-10	26%	0%	-3%	3	-1%
CCOC(=O)N1CCN(C(=O)CCn2c(=O)[nH]c3ccsc3c2=O)CC1	10	2%	-2%	?	-6	/
O=C(CSCc1cccc(Cl)c1)N/N=C/c1ccc(OCC(=O)N2CCCCC2)cc1	-3	-6%	-1%	7%	13*	-22%
C#CCCOC(=O)N1C2=NC(C(=O)OC)=C(C(=O)OC)[C@@H]3N(C)c4ccccc4[C@]23C[C@H]1C(=O)OC	-6	?	1%	?	-2	2%
O=C1CCC(C(=O)Nc2cccc(S(=O)(=O)N3CCOCC3)c2)N1 (stereo not given)	-4	24%	-1%	?	-3	/
COc1ccc(-c2cn3cccnc3n2)cc1NC(=O)c1cccs1	-12	3%	-6%	12µM*	-8	3%
CC(C)CNS(=O)(=O)c1ccc(CCC(=O)Nc2ccc3c(c2)OCCO3)cc1	9	12µM*	1%	226%	6	-5%
CC(=C/c1ccccc1)/C=N/NC(=O)c1nnn(-c2nonc2N)c1CN1CCC(C)CC1	-7	?	-3%	?	-2	-14%
COc1ccc2nc(NC(=O)CCc3ccc(OC)c(OC)c3)sc2c1	30	?	0%	12µM*	30*	/
CC(C)[C@@H](CSc1ccccc1)N1CCN(Cc2ccccc2)CCC1=O	-3	15µM*	2%	-8%	-2	-26%
SMILES	Shiga inhibitor	Pf growth 48h	SARS PLP yeast	Pf growth 96h	CHX counter	NS1 inh
O=C(c1ccco1)N1CCN(c2nnc(-c3ccccc3)c3ccccc23)CC1	-8	/	-21%	?	-4	-53%
O=C(Nc1ccc2oc(-c3ccccc3)nc2c1)c1ccncc1	45	4%	5%	?	19	-28%
O=C(CCCN1C(=O)/C(=C\c2cccs2)SC1=S)NNC(=O)c1ccncc1	-4	0%	3%	8%	-2	5%
Nc1ncnc(SCc2c(F)cccc2Cl)n1	22	-11%	1%	33%	-1	-41%
CCCCCCCCCCCC[N+](C)(C)CCOc1ccccc1	/	4.3µM*	/	2.4µM*	/	/
CC(C)(C)[C@H]1C=C(C(=O)N2CCN(Cc3ccccc3)CC2)O[C@@H](OCCCCO)C1	-13	?	1%	?	1	-8%
COC(=O)CCCN1C(=O)c2cccc3cccc(c23)C1=O	28	3%	-3%	?	24*	-33%
O=[N+]([O-])c1cccc(-c2cc3cccc[n+]3cc2-c2cccc([N+](=O)[O-])c2)c1	-8	0.52µM*	-4%	0.17µM*	-3	12%
O=C(Nc1ccc(Cl)c(C(F)(F)F)c1)N1CCCC(O)C1 (stereo not given)	14	22%	-6%	0.66µM*	9	-3%
COc1ccc(CNc2nc(Cl)c(C#N)s2)cc1	45*	/	10%	0%	41*	-2%
Cc1cc(=O)oc2cc(NC(=O)COc3ccccc3[N+](=O)[O-])ccc12	/	10%	-3%	?	/	/
COc1ccc(CN(C(=O)c2ccc(C)cc2)c2cccc(N)c2)cc1	/	?	1%	?	/	/
C/C(CC(=O)Nc1ccc(N(C)C)cc1)=N\NC(=O)c1ccccc1O	/	?	-5%	3%	16*	-19%
O=C(Cn1nnc(-c2ccccc2)n1)c1ccccc1	84	8%	18%	?	2	-6%
Cc1ccc(NC(=O)Cc2nc(CCl)cs2)cc1	9	2%	-9%	-2%	-3	2%
CC(C)Cn1c(-c2ccco2)nc2c(c(=O)c3ccccc3n2C)c1=O	10	1.3µM*	-10%	1.2µM*	6	-14%
CN(C(=O)Nc1ccc(Cl)cc1Cl)[C@H]1c2cc(Br)ccc2OC[C@H]1CO	5	8.3µM*	-25%	?	6	-18%
O=C(NCc1cccnc1)C1COc2ccccc2O1 (stereo not given)	-8	-2%	5%	?	-2	7%
C/C(N)=C(/C#N)C(=O)CN1CCCCC1	-9	-6%	10%	29%	-6	3%
COc1ccc(S(=O)(=O)N2CCOCC2)cc1NC(=O)COc1ccc2ccc(=O)oc2c1	/	/	-3%	/	/	/
Cn1nnc2cc(NC(=O)NCc3ccc4c(c3)OCO4)ccc21	14	12%	12%	-1%	9	-6%[9.22 µM]
CCCCC1=CC2=CC(=O)C(C)(OC(=O)CC)C(=O)C2=CN1c1ccc(OC)cc1 (stereo not given)	-5	12µM*	-6%	9.3µM*	0	16%
O=CN/C=C/c1cc(O)ccc1O	10	-25%	1%	-16%	4	-1%
NNC(=O)c1cc(C23CC4CC(CC(C4)C2)C3)[nH]n1	-1	-7%	2%	?	7	23%

Screening data: PubChem, National Center for Advancing Translational Sciences (NCATS)
